Where “and” joins values, the source holds several entries; their conditions need not be identical. Identical values can stand only once. This is part of a sample that, as a whole, favours compounds with a hit. Of some 79,000 tested, about 15% had one in any assay. Some structures have more than one record in an assay (separate samples or runs), and their calls can disagree. Calls of active or inactive are those of the source. Rule as the data show it: active = growth inhibition above about 70%; inactive = the rest.
Assays:
[1] = NCI Yeast Anticancer Drug Screen. Data for the rad50 strain (AID 155);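 also: 0% = growth of vehicle-only cultures of the same strain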; conditions: S. cerevisiae rad50 strain growth inhibition, stronger effect = higher value
How it was run: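 Relative growth inhibition (compound vs vehicle) was measured in yeast with a defined repair-gene alteration.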

[2] = NCI Yeast Anticancer Drug Screen. Data for the mec2-1 strain (AID 157); conditions: S. cerevisiae mec2-1 strain, stronger effect = higher value
How it was run: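 Test agents were screened against the mec2-1 yeast strain, with defined DNA repair or cell cycle alteration. Growth was scored as inhibition against vehicle-only controls.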

[3] = NCI Yeast Anticancer Drug Screen. Data for the sgs1 mgt1 strain (AID 161);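 also: 0% = growth of cultures given vehicle only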; conditions: S. cerevisiae sgs1 mgt1 strain, stronger effect = higher value
How it was run: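 Mutant yeast exposed to compound; growth scored against vehicle-only wells.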

[4] = NCI Yeast Anticancer Drug Screen. Data for the cln2 rad14 strain (AID 165);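 also: 0% = growth equal to vehicle treated cultures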; conditions: S. cerevisiae cln2 rad14 strain, stronger effect = higher value
How it was run: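 Growth of compound-exposed yeast (cln2 rad14 genotype) measured and expressed as inhibition relative to vehicle.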

[5] = NCI Yeast Anticancer Drug Screen. Data for the bub3 strain (AID 167); conditions: S. cerevisiae bub3 mutant strain, stronger effect = higher value
How it was run: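 Screening used yeast with an engineered genetic alteration affecting cell cycle control. Compound-exposed cultures were compared with vehicle cultures, and reduced growth was taken as inhibition.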

[6] = NCI Yeast Anticancer Drug Screen. Data for the mlh1 rad18 strain (AID 175); conditions: S. cerevisiae mlh1 rad18 strain growth inhibition, stronger effect = higher value
How it was run: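 In this whole-cell yeast screen, a strain with altered DNA damage repair is challenged with compound, and its growth is measured against matched vehicle-treated controls.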

[7] = at 5.0 µM (retest, dose inferred, filed as 0.5)
[8] = at 50.0 µM (retest, dose inferred, filed as 5.0)

Row | Compound | growth inhibition [1, 7] | growth inhibition [1, 8] | growth inhibition ([1]; at 50.0 µM) | growth inhibition [2, 7] | growth inhibition [2, 8] | growth inhibition ([2]; at 50.0 µM) | growth inhibition [3, 7] | growth inhibition [3, 8] | growth inhibition ([3]; at 50.0 µM) | growth inhibition [4, 7] | growth inhibition [4, 8] | growth inhibition ([4]; at 50.0 µM) | growth inhibition [5, 7] | growth inhibition [5, 8] | growth inhibition ([5]; at 50.0 µM) | growth inhibition [6, 7] | growth inhibition [6, 8] | growth inhibition ([6]; at 50.0 µM)
1 | CC1(C)N(OC2CCCCO2)C(c2ccccc2)C(c2ccccc2)=[N+]1[O-] (stereo not given) | 18% (inactive) | 24% (inactive) | 34% (inactive) | 12% (inactive) | 21% (inactive) | 3.05% (inactive) | 18% (inactive) | 18% (inactive) | -13.7% (inactive) | 17% (inactive) | 27% (inactive) | 7.4% (inactive) | 19% (inactive) | 25% (inactive) | -23% (inactive) | 21% (inactive) | 24% (inactive) | -6.55% (inactive)
2 | CCOC(=O)C1=C(C(=O)c2ccc(C)cc2)C(c2cccc([N+](=O)[O-])c2)C(C(=O)c2ccc(C)cc2)=C(C(=O)OCC)N1 | 4% (inactive) | 55% (inactive) | 60.6% (inactive) | 3% (inactive) | 69% (inactive) | 78% (active) | 8% (inactive) | 47% (inactive) | 61.1% (inactive) | -3% (inactive) | 2% (inactive) | 19.3% (inactive) | 2% (inactive) | 61% (inactive) | 76.2% (active) | 0% (inactive) | -17% (inactive) | 78.9% (active)
3 | CCn1c(-c2c(Cl)cc(O)cc2Cl)cc2c(Cl)cc(O)cc21 | 64% (inactive) | 99% (active) | 98.1% (active) | 97% (active) | 99% (active) | 99% (active) | 17% (inactive) | 98% (active) | 98.5% (active) | 13% (inactive) | 98% (active) | 98.5% (active) | 11% (inactive) | 96% (active) | 98% (active) | 22% (inactive) | 94% (active) | 98.6% (active)
4 | O=c1cc[nH]c2ccccc12 | 34% (inactive) | 81% (active) | 13.5% (inactive) and 0% (inactive) | 24% (inactive) | 63% (inactive) | 1.25% (inactive) and -3.85% (inactive) | 16% (inactive) | 64% (inactive) | -6.85% (inactive) and 7.5% (inactive) | 6% (inactive) | 48% (inactive) | 7.35% (inactive) and -24.1% (inactive) | 71% (active) | 98% (active) | -1.2% (inactive) and -1.85% (inactive) | 50% (inactive) | 88% (active) | 0.7% (inactive) and 0.35% (inactive)
5 | COC1OC2COC(c3ccccc3)OC2C(O)C1OS(=O)(=O)c1ccc(C)cc1 (stereo not given) | -3% (inactive) | 1% (inactive) | 46.5% (inactive) and 3.9% (inactive) | 0% (inactive) | 51% (inactive) | 46.4% (inactive) and 2.7% (inactive) | -7% (inactive) | 46% (inactive) | 74.6% (active) and 16.9% (inactive) | -10% (inactive) | -8% (inactive) | 31.8% (inactive) and -1.35% (inactive) | -3% (inactive) | 2% (inactive) | 32.3% (inactive) and -1.1% (inactive) | -1% (inactive) | 49% (inactive) | 63.1% (inactive) and 0.65% (inactive)

Reference: PubChem BioAssay (NCI)
